From PubChem BioAssay (NCATS)
Results filed as inconclusive are left out. Calls of active or inactive are those of the source. Calls follow the shape of the dose curve; as a rule, active = well fitted curve in the direction sought with a large enough effect; inconclusive = small, poorly fitted or top-dose-only effect, or another doubt; inactive = no such curve, though single readings can be large; an effect the other way counts as inactive or inconclusive.

Experiments:
[1] = Quantitative High-Throughput drug screen in 47 multiple myeloma cell lines against the NCATS MIPE library collection: KHM11_PLB cell viability assay (AID 1918962); also: nearly all actives have a fitted effect of over 35% in size; also: potency is read from the fitted curve at half-maximal effect
Method in brief: (§1)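 Inhibition of cell viability is measured here. Each line was plated at 500 cells per well, treated with MIPE 4.0 drugs, kept 48 hours at 37C, then assayed for ATP content by CellTiter-Glo luminescence.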

[2] = Quantitative High-Throughput drug screen in 47 multiple myeloma cell lines against the NCATS MIPE library collection: JIM3_ECACC cell viability assay (AID 1918963; also: nearly all actives have a fitted effect of over 35% in size; also: potency is read from the fitted curve at half-maximal effect)
Method in brief: as §1

[3] = Quantitative High-Throughput drug screen in 47 multiple myeloma cell lines against the NCATS MIPE library collection: INA6_PLB cell viability assay (AID 1918965; also: nearly all actives have a fitted effect of over 55% in size; also: potency is read from the fitted curve at half-maximal effect)
Method in brief: (§2)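 qHTS of the MIPE 4.0 collection: 500 myeloma cells/well, 48 h drug exposure at 37C in 5% CO2, then CellTiter-Glo for 5 min at room temperature before luminescence reading.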

[4] = Quantitative High-Throughput drug screen in 47 multiple myeloma cell lines against the NCATS MIPE library collection: H1112_PLB cell viability assay (AID 1918967; also: nearly all actives have a fitted effect of over 30% in size; also: potency is read from the fitted curve at half-maximal effect)
Method in brief: as §2

[5] = Quantitative High-Throughput drug screen in 47 multiple myeloma cell lines against the NCATS MIPE library collection: Karpas25_ECACC cell viability assay (AID 1918968; also: nearly all actives have a fitted effect of over 35% in size; also: potency is read from the fitted curve at half-maximal effect)
Method in brief: as §2

[6] = Quantitative High-Throughput drug screen in 47 multiple myeloma cell lines against the NCATS MIPE library collection: KMS12PE_JCRB cell viability assay (AID 1918972); also: nearly all actives have a fitted effect of over 30% in size; also: potency is read from the fitted curve at half-maximal effect; as to viability: series mostly up to about 46 µM
Method in brief: as §2

[7] = Quantitative High-Throughput drug screen in 47 multiple myeloma cell lines against the NCATS MIPE library collection: KMS20_JCRB cell viability assay (AID 1918973); also: nearly all actives have a fitted effect of over 45% in size; also: potency is read from the fitted curve at half-maximal effect
Method in brief: as §2

[8] = Quantitative High-Throughput drug screen in 47 multiple myeloma cell lines against the NCATS MIPE library collection: MOLP8_DSMZ cell viability assay (AID 1918977); also: nearly all actives have a fitted effect of over 45% in size; also: potency is read from the fitted curve at half-maximal effect
Method in brief: (§3)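 Viability after 48 h drug exposure was measured as ATP-dependent luminescence. Cells, 500 per well, sat at 37 °C under 5% CO2; DMSO wells set 100%, media-only wells 0%.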

[9] = Quantitative High-Throughput drug screen in 47 multiple myeloma cell lines against the NCATS MIPE library collection: NCIH929_DSMZ cell viability assay (AID 1918978); also: nearly all actives have a fitted effect of over 35% in size; also: potency is read from the fitted curve at half-maximal effect
Method in brief: as §3

[10] = Quantitative High-Throughput drug screen in 47 multiple myeloma cell lines against the NCATS MIPE library collection: OCIMY1_PLB cell viability assay (AID 1918979)
Method in brief: as §3

[11] = Quantitative High-Throughput drug screen in 47 multiple myeloma cell lines against the NCATS MIPE library collection: MM1S_ATCC cell viability assay (AID 1918980); also: nearly all actives have a fitted effect of over 45% in size; also: potency is read from the fitted curve at half-maximal effect
Method in brief: as §3

[12] = Quantitative High-Throughput drug screen in 47 multiple myeloma cell lines against the NCATS MIPE library collection: MM1R_ATCC cell viability assay (AID 1918981); also: nearly all actives have a fitted effect of over 35% in size; also: potency is read from the fitted curve at half-maximal effect
Method in brief: as §3

[13] = Quantitative High-Throughput drug screen in 47 multiple myeloma cell lines against the NCATS MIPE library collection: LP1_DSMZ cell viability assay (AID 1918982); also: nearly all actives have a fitted effect of over 35% in size; also: potency is read from the fitted curve at half-maximal effect
Method in brief: as §3

[14] = Quantitative High-Throughput drug screen in 47 multiple myeloma cell lines against the NCATS MIPE library collection: JJN3_DSMZ cell viability assay (AID 1918966; also: nearly all actives have a fitted effect of over 50% in size; also: potency is read from the fitted curve at half-maximal effect)
Method in brief: as §2

[15] = Quantitative High-Throughput drug screen in 47 multiple myeloma cell lines against the NCATS MIPE library collection: KMS12BM_JCRB cell viability assay (AID 1918971); also: nearly all actives have a fitted effect of over 35% in size; also: potency is read from the fitted curve at half-maximal effect
Method in brief: (§4)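 Myeloma cells (500 per well) were exposed to MIPE 4.0 compounds by pin transfer and incubated 48 hours at 37C, 5% CO2. Viability was read as ATP by CellTiter-Glo luminescence, normalised to DMSO (100%) and media-only (0%) wells.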

[16] = Quantitative High-Throughput drug screen in 47 multiple myeloma cell lines against the NCATS MIPE library collection: KMS27_JCRB cell viability assay (AID 1918970); also: nearly all actives have a fitted effect of over 30% in size; also: potency is read from the fitted curve at half-maximal effect
Method in brief: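 Viability inhibition screen, 48 h compound exposure, luminescent ATP read-out.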

[17] = Quantitative High-Throughput drug screen in 47 multiple myeloma cell lines against the NCATS MIPE library collection: KMS26_JCRB cell viability assay (AID 1918975); also: nearly all actives have a fitted effect of over 45% in size; also: potency is read from the fitted curve at half-maximal effect
Method in brief: as §4

[18] = Quantitative High-Throughput drug screen in 47 multiple myeloma cell lines against the NCATS MIPE library collection: JIM1_ECACC cell viability assay (AID 1918964; also: potency is read from the fitted curve at half-maximal effect)
Method in brief: as §2

[19] = Quantitative High-Throughput drug screen in 47 multiple myeloma cell lines against the NCATS MIPE library collection: MMM1_PLB cell viability assay (AID 1918976)
Method in brief: as §3

Measured: Potency

Cn1c(N2CCCCS2(=O)=O)nc(C(=O)NCc2ccc(F)cc2)c(O)c1=O
inactive: [1] | [2] | [3] | [4] | [7] | [8] | [9] | [10] | [11] | [12] | [13]
active: [5] 20.9 µM | [6] 20.9 µM

CCS(=O)(=O)N1CC(CC#N)(n2cc(-c3ncnc4[nH]ccc34)cn2)C1
inactive: [4] | [5] | [7] | [10]
active: [1] 11.8 µM | [2] 16.6 µM | [3] 0.418 µM | [14] 11.8 µM | [15] 18.7 µM | [11] 20.9 µM

NC(=O)c1ccc2nc(-c3ccc(Oc4ccc(Cl)cc4)cc3)[nH]c2c1
active: [1] 0.0083 µM | [2] 0.105 µM | [3] 0.0209 µM | [5] 4.69 µM | [6] 9.35 µM | [7] 5.26 µM | [9] 0.0235 µM
inactive: [4]

CC(C)(C)COc1ccc(-n2cc(C(=O)O)cn2)cc1C#N
inactive: [1] | [2] | [3] | [14] | [4] | [16] | [15] | [6] | [17] | [8] | [9] | [10] | [12] | [13]

O=C1c2c(O)cc(O)cc2O[C@H](c2cc(O)c(O)c(O)c2)[C@H]1O
inactive: [1] | [2] | [4] | [16] | [6] | [9]
active: [18] 5.9 µM | [14] 16.6 µM | [17] 20.9 µM | [19] 10.5 µM | [8] 18.7 µM | [11] 20.9 µM | [12] 23.5 µM | [13] 20.9 µM

COc1ccc(C2Sc3ccccc3N(CCN(C)C)C(=O)C2OC(C)=O)cc1 (stereo not drawn)
inactive: [1] | [2] | [14] | [4] | [5] | [6] | [7] | [9] | [10] | [12]
active: [15] 2.64 µM | [13] 0.0017 µM

C=C1C(=O)OC(CCCCCCCC)C1C(=O)O (stereo not drawn)
active: [3] 18.7 µM | [5] 26.4 µM
inactive: [1] | [18] | [16] | [8] | [13]

Clc1ccc(-c2nc3sccn3c2C=NOCc2ccc(Cl)c(Cl)c2)cc1
active: [19] 0.372 µM
inactive: [1] | [3] | [14] | [4] | [5] | [6] | [17] | [8] | [9] | [10] | [12] | [13]

COc1cccc([C@@H](C)NCCCc2ccccc2Cl)c1
inactive: [1] | [2] | [14] | [15] | [17] | [8] | [10] | [12] | [13]

C[N+](C)(C)CC(=O)O
inactive: [1] | [4] | [6] | [9] | [12]

O=c1cc(-c2ccccc2)oc2cc(O)cc(O)c12
inactive: [1] | [4] | [9] | [10] | [12]
active: [2] 16.6 µM

CCc1ccc(C=C2SC(=S)NC2=O)cc1
inactive: [1] | [18] | [4] | [8] | [9] | [10] | [13]
active: [3] 2.35 µM

CC1(C)Cc2c(sc(NC(=S)NC(=O)c3ccccc3)c2C(=O)O)CO1
inactive: [1] | [18] | [10] | [12] | [13]

O=C(O)c1ccc(-c2cc3cccnc3c(-c3ccc4nonc4c3)n2)cc1
active: [1] 20.9 µM | [3] 20.9 µM | [5] 23.5 µM | [15] 20.9 µM | [6] 20.9 µM | [7] 11.8 µM | [8] 26.4 µM | [9] 26.4 µM | [11] 23.5 µM

CC(C)[C@H](CO)Nc1nc(Nc2ccc(C(=O)O)c(Cl)c2)c2ncn(C(C)C)c2n1
active: [1] 0.0148 µM | [3] 0.059 µM | [9] 23.5 µM

O=C1NC(=O)C(=Cc2ccc3c(c2)OC(F)(F)O3)S1
inactive: [18] | [8] | [10]
active: [1] 13.2 µM | [3] 26.4 µM | [4] 20.9 µM | [5] 18.7 µM | [7] 13.2 µM | [17] 18.7 µM | [11] 20.9 µM | [13] 18.7 µM

CN(C[C@@H]1COCCO1)S(=O)(=O)Nc1ccc2ccc3ncc(-c4cnn(C)c4)cc3c(=O)c2c1
active: [1] 0.743 µM | [3] 4.18 µM | [4] 1.66 µM | [5] 3.32 µM | [15] 16.6 µM | [6] 0.743 µM | [7] 1.18 µM | [9] 7.43 µM | [11] 16.6 µM | [12] 18.7 µM

Oc1ccc(C2=Cc3ccc(O)cc3OC2)cc1
active: [1] 5.26 µM | [18] 3.32 µM | [3] 0.662 µM | [14] 1.48 µM | [5] 1.48 µM | [16] 2.09 µM | [15] 2.96 µM | [7] 3.32 µM | [19] 5.26 µM | [8] 2.35 µM | [9] 2.09 µM
